Paper PMC6212790, “How bacterial xenogeneic silencer rok distinguishes foreign from self DNA in its resident genome”
Whole data set: some 33,000 sequences, median “e-score” near -0.038, cut for the highest 2% near 0.33. The list comes from a sample in which the highest values are over-represented; it also holds similar and randomly drawn sequences.

Target: T1, GST-Rok-C97-191 (Bacillus subtilis subsp. subtilis str. …, UniProt O34857 97-191)
T1 sequence: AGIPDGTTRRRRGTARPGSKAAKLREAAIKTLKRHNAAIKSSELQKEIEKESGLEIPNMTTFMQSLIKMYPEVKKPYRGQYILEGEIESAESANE
Test: protein binding microarray; Rok is a gene silencer of Bacillus subtilis; high values mean tight binding
Conditions: protein: recombinant; tags: GST (pTH5325, pDEST15-Magic modified); dsDNA, one strand shown
Procedure, shortened: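 Each has a 25-mer constant primer and a 35-mer variable part from a de Bruijn sequence of order 10, covering every non-palindromic 8-mer at least 32 times (palindromic 16). Preference for each 8-mer is given as a rank-based, unitless enrichment score (E-score). Its range runs from 0.5 (most favored) to −0.5 (most disfavored).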

Sequence	binding signal
CGAAAACA	0.348 E-score
AAACTACA	0.387 E-score
ACCACCAT	-0.0276 E-score
ATGGAAAG	-0.0465 E-score
ACTAAATG	0.226 E-score
ATTATACC	0.228 E-score
CTATCTAC	0.433 E-score
CGTGGTAG	0.206 E-score
ATAGTAGG	0.329 E-score
ACTAGAAT	0.349 E-score
GAAAACCA	-0.143 E-score
AACCTCAA	-0.0809 E-score
GCTGGTTA	0.0982 E-score
ATGTAAAT	0.373 E-score
CTACATAA	0.203 E-score
AGAGTAGC	0.0737 E-score
GTAGTAAC	0.307 E-score
AGGAAGGA	-0.123 E-score
ATTTTATG	0.229 E-score
CCAACTGA	-0.0233 E-score
AAATACGG	0.213 E-score
CTGAAAAG	0.0606 E-score
CGGAAAGA	-0.135 E-score
CTCTCGCA	-0.118 E-score
CAACTATA	0.277 E-score

Sequence	binding signal
CTTATTAA	0.117 E-score
AGTAGGTC	0.159 E-score
TGGCAAAA	0.122 E-score
CATACTAG	0.285 E-score
AGGTCCCG	-0.133 E-score
ACTAATGC	0.262 E-score
ATGCAAGC	-0.0317 E-score
CTATTCTA	0.287 E-score
AAAATTAC	0.327 E-score
CAGTGTAC	0.0867 E-score
TCAGGAGA	-0.166 E-score
AAAGTGAC	-0.0335 E-score
GAACCGAA	0.00912 E-score
ATATAATG	0.3 E-score
CCGGCAAG	-0.0857 E-score
GTGTACTA	0.16 E-score
ACCAGTAT	0.196 E-score
CGTCCACG	-0.161 E-score
CCGACTAG	0.0252 E-score
GGTAGGTA	0.331 E-score
TAACGTTA	0.339 E-score
AGAAGCGA	-0.104 E-score
CTGAGTCA	-0.156 E-score
CTGACATC	-0.162 E-score
AAATATAG	0.22 E-score

Sequence	binding signal
ATATAAAT	0.419 E-score
AAGGTAGC	0.158 E-score
AAATTATA	0.389 E-score
ACACACCC	-0.0492 E-score
GATTACAA	0.134 E-score
AGTTACAT	0.342 E-score
AACGCCAG	-0.0768 E-score
GCAATCTA	0.307 E-score
AAAGTCTC	0.0451 E-score
AGTAGTAG	0.385 E-score
TCAGAGCA	-0.143 E-score
GACTACGA	0.0584 E-score
TAATTAGA	0.324 E-score
AATTATAC	0.348 E-score
GAATTATC	0.23 E-score
GATAGCGC	0.191 E-score
TTATAAAA	0.218 E-score
TAAAGATA	0.27 E-score
AAAGTAGT	0.328 E-score
AGAATCTA	0.322 E-score
AACTAGGG	-0.0014 E-score
CGTACTAC	0.305 E-score
GACCTTGC	-0.129 E-score
TCACTAAA	0.164 E-score
ATACTATG	0.254 E-score

Sequence	binding signal
CGACTACC	0.000144 E-score
ACATATTA	0.304 E-score
TACTACCA	0.404 E-score
ACTAAACT	0.244 E-score
AAGCATGG	-0.183 E-score
ATACAAAG	0.17 E-score
CGAAACTA	0.425 E-score
TTAGAAAA	0.263 E-score
CATACTAA	0.0976 E-score
AAATAGGT	0.314 E-score
ACTAGTTA	0.448 E-score
AATTCCTA	0.155 E-score
TAACTATA	0.347 E-score
CTATTATC	0.211 E-score
CGTAGAAC	0.207 E-score
ATGACGGG	-0.176 E-score
ATTTTCCC	-0.00582 E-score
CAAAGTAC	-0.0306 E-score
TACGGCCA	-0.0766 E-score
AAACTGGG	-0.197 E-score
CTAGCCGC	-0.192 E-score
AGTATCGA	0.174 E-score
GATATTAA	0.379 E-score
AGAGCTAA	0.148 E-score
ATAGAAAA	0.267 E-score

Sequence	binding signal
TAGGGGGA	-0.143 E-score
AATATGTG	0.199 E-score
GTGTAGAA	0.293 E-score
GTATTTTA	0.376 E-score
AGTAAAAA	0.341 E-score
CTCTCTAC	0.064 E-score
ATAGTGTG	0.0365 E-score
CGAAATTA	0.31 E-score
CAGCTACA	0.0422 E-score
CCTTTCTA	0.108 E-score
AAGCTACG	0.0766 E-score
AAATAGTC	0.049 E-score
GGACTAAA	0.0947 E-score
AGAGCCAA	-0.0861 E-score
TACACATA	0.203 E-score
CATTATAC	0.177 E-score
AATAGATC	0.161 E-score
CACTACAA	0.173 E-score
CTAATAGA	0.252 E-score
CCGTAGCA	0.075 E-score
CAATGTAA	-0.0287 E-score
GTCTGACA	-0.163 E-score
CAATATAC	0.243 E-score
CTGAAGGA	-0.156 E-score
ACATGTAC	0.331 E-score

Sequence	binding signal
ATATACAG	0.317 E-score
ATATGTTC	0.238 E-score
CTATATAA	0.359 E-score
CTCTTTAC	0.0967 E-score
TACTACAA	0.303 E-score
CAACTACA	0.234 E-score
AAGTAACA	0.177 E-score
ATAGTACA	0.347 E-score
CCAGTTTC	-0.105 E-score
ACAAATAA	0.246 E-score
TATATTGA	0.288 E-score
CTACCATC	0.421 E-score
ACCTAACT	0.128 E-score
ATATTGTG	0.214 E-score
ATGATGGG	-0.0998 E-score
ATATAGAA	0.347 E-score
TACGCAGA	-0.138 E-score
AGACAGTA	0.0933 E-score
CGTAAAAA	-0.0178 E-score
TCTAGAAA	0.205 E-score
CTGAACGC	-0.149 E-score
CATGTACC	0.227 E-score
AATGCCCT	0.0279 E-score
ATGATAGA	0.36 E-score
ATCTACTG	0.423 E-score

Sequence	binding signal
GGAATATA	0.377 E-score
ACGCTAAG	0.0377 E-score
CAGTAGAG	0.0442 E-score
AGTAATTC	0.273 E-score
TCCATTCA	-0.131 E-score
GAATTCTC	0.0595 E-score
ATATTGTA	0.363 E-score
ACTTTCTA	0.386 E-score
GATAGAAA	0.333 E-score
AGTATATG	0.264 E-score
CGGCAAAC	0.168 E-score
AAAACTAA	0.255 E-score
CTTATTTA	0.184 E-score
ACTATACA	0.302 E-score
AAGTAAAA	0.335 E-score
TACAGGAA	0.0535 E-score
GTGACCGA	0.048 E-score
CTGTACAA	0.0696 E-score
ATCTATTA	0.353 E-score
ATATCTTC	0.344 E-score
CTCTATTC	-0.103 E-score
TAATGGTA	0.325 E-score
AGCTATCA	0.335 E-score
AAAATACT	0.371 E-score
